The text below walks through data of the supplement of paper PMC10646978.

± gives the standard deviation.

This test deals with RAW-Dual (murine macrophage reporter line). Put plainly: NF-kB reporter (SEAP) activity fold change vs agonist alone; higher = enhanced NF-kB activity. As to conditions: modulator concentration 10 µM; agonist: MPLA […]. In outline: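 RAW-Dual murine macrophage reporter cells were seeded at 50 000 per well in 384-well plates and pre-incubated 1 hour at 37 °C with compound pin-transferred to 10 μM final. After 1 hour, a PRR agonist was added and cells incubated overnight. Supernatant NF-κB (SEAP, QUANTI-Blue, 620 nm absorbance) and IRF (Lucia luciferase, QUANTI-Luc, luminescence) signals were divided by the mean agonist-only control on the same plate to give fold change. Two replicate plates were averaged, with errors by propagation.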
Turning to `CC1ON(c2ccc(Cl)c(Cl)c2)C(=O)NC1=O` (stereo not given), the NF-kB reporter came to 1.06 ± 0.11.
As to `Oc1ccc2ccccc2c1SSc1c(O)ccc2ccccc12`, the NF-kB reporter was found to be 1.18 ± 0.15.
With `COc1ccc2cc1Oc1ccc(cc1)C[C@H]1c3c(cc4c(c3Oc3cc5c(cc3OC)CCN(C)[C@@H]5C2)OCO4)CCN1C`, the NF-kB reporter came out at 0.928 ± 0.059.
For the compound `CCOc1ccc(OCCCCOc2cccc(C)c2)cc1`, the NF-kB reporter worked out at 0.932 ± 0.082.
Under `Cc1cccc(C)c1N(CC(=O)Nc1ccc(-c2ncon2)cc1)C(=O)C1CCS(=O)(=O)CC1` stands 1.05 ± 0.024; under `c1ccc(-n2nnnc2Sc2ncnc3sc4c(c23)CCCC4)cc1`, 0.442 ± 0.027.
For `O=S(=O)(Cc1ccccc1)Nc1ccccn1` the value was 0.893 ± 0.067.
Under `COc1c(C)c2c(c(O)c1C/C=C(\C)CCC(=O)O)C(=O)OC2` stands 0.352 ± 0.032; under `O=C(CCCN1CCN(c2ccccn2)CC1)c1ccc(F)cc1`, 0.952 ± 0.056.
Turning to `Cc1cc(OC2CCN(C(=O)c3csc(C)n3)CC2)nc(C)n1`, the NF-kB reporter stood at 0.923 ± 0.068.
For `O=C1C(Cl)=C(N2CCCCC2)C(=O)N1c1ccc(Cl)c(Cl)c1` the value was 1 ± 0.15; for `CN(C)CCC(c1ccccc1)c1ccccn1.O=C(O)/C=C\C(=O)O` (stereo not given), 0.65 ± 0.036.
With `CS(=O)(=O)N(CC(=O)NC1CC1)c1cccc2ccccc12`, the NF-kB reporter stood at 0.901 ± 0.056.
`Cc1ccc(-c2cc(NC(=O)c3ccc([N+](=O)[O-])cc3)[nH]n2)cc1`: the NF-kB reporter turned out to be 1 ± 0.061.
For `Cn1nc(CNS(=O)(=O)c2cccc(C(F)(F)F)c2)c2c1CCOC2` the value was 1.02 ± 0.065; for `CC(C)NCC(O)COc1cccc2ccccc12.Cl` (stereo not given), 1.03 ± 0.06; for `CCOC(=O)C1=C(C)N(c2ccc(OC)cc2)C(=O)C1=Cc1ccc(C(=O)O)cc1`, 0.984 ± 0.076.
As for `Oc1ccc(N=Cc2ccccc2O)cc1`, the NF-kB reporter was determined as 1.51 ± 0.1.
For `CC(=O)N1CC(C(=O)Nc2ccc(Br)c(C)c2)C1` the value was 0.973 ± 0.053.
Under `CCOc1cc([C@@H](CS(C)(=O)=O)N2C(=O)c3cccc(NC(C)=O)c3C2=O)ccc1OC` stands 1.69 ± 0.15; under `Cc1cn2nc(C(=O)Nc3ccccc3N3CCN(C)CC3)cc2c(=O)[nH]1`, 0.864 ± 0.047; under `O=c1ncnc2[nH][nH]cc1-2`, 1.13 ± 0.13.
For `COC(=O)C1=CN(CC2CCCO2)C=C(C(=O)OC)C1c1ccsc1` (stereo not given) the value was 1.12 ± 0.13.
Turning to `CCOc1ccccc1OCCCCOc1cccc(C)c1C`, the NF-kB reporter was found to be 0.982 ± 0.061.
For `Cc1cccc(-c2cc3nc(C)c(Cl)c(O)n3n2)c1` the value was 0.948 ± 0.025; for `O=C(NNC(=O)c1sc2cc(F)ccc2c1Cl)Nc1ccc(Cl)cc1`, 1.05 ± 0.053.
Under `Cc1cn([C@H]2C=C[C@@H](CO)O2)c(=O)[nH]c1=O` [Prestw-1279] stands 0.957 ± 0.077; under `CCCCC1(C)OC(=O)C(=Cc2ccc(OC)c([N+](=O)[O-])c2)C(=O)O1` (stereo not given), 0.951 ± 0.086.
As for `CC1(C)CCCC2(C)C1CCC1(C)OC(=O)CC12` (stereo not given), the NF-kB reporter stood at 0.762 ± 0.026.
For `Cn1cc(CC(=O)NC2CCN(c3cc(C(F)(F)F)ncn3)CC2)c2ccccc21` the value was 1.13 ± 0.23.
For `COCCN1C(=O)CN(C2CCN(Cc3cc(OC)cc(OC)c3)CC2)C1=O` the value was 0.881 ± 0.04; for `CC(C)Cn1cc(Cl)c(=O)n(CC(C)C)c1=O`, 1.01 ± 0.056.
For the compound `Br.CCCc1cc(-c2nc(-c3ccc(C)cc3)cs2)ccn1`, the NF-kB reporter worked out at 1.08 ± 0.15.
For `CCCCCn1c(=O)[nH]c2cc(C(=O)N3CCN(C(=O)OCC)CC3)ccc2c1=O`, the NF-kB reporter turned out to be 1.02 ± 0.069.
For `COc1ccc(NC(=O)Cc2cn(Cc3ccccc3)c3ccccc23)cc1OC`, the NF-kB reporter turned out to be 1.57 ± 0.13.
For `O=C(NN=Cc1sc2ccccc2c1Cl)c1ccncc1` the value was 0.931 ± 0.058.
For `CS(=O)(=O)N(CC(=O)NCC1CCCO1)c1ccc(Cl)c(C(F)(F)F)c1` (stereo not given) the value was 1.01 ± 0.09; for `COC(=O)C1C(c2ccccc2)C(C(=O)Oc2ccc(C(C)=O)cc2)C1c1ccccc1` (stereo not given), 1.16 ± 0.1.
For `CCN(CC)Cc1ccc(Nc2ccnc3cc(Cl)ccc23)cc1O.Cl.Cl` the value was 0.908 ± 0.085; for `CS(=O)(=O)N1CC(C(=O)N2CCN(c3cccc(Cl)c3Cl)CC2)C1`, 0.985 ± 0.027.
